Measured values from PubChem BioAssay.
Active and inactive are the calls of the source. Unless noted, how the calls were made is not given here.

How the values were obtained:
[1] = compounds binding Alexa647 anti-His antibody – biochemical, small-molecule microarray, 635 nm fluorescence, artefact control for SMM control protein annotation, primary screen (AID 1128); settings: higher = more signal;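 further: score merges feature fluorescence with signal-to-noise for each printed compound spot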
[2] = test system: Human papillomavirus type 1a E7 protein (residues 1-88); assay: HPV1a E7 small-molecule binders, primary screen, biochemical, small-molecule microarray, residues 1-88, 635 nm (AID 1129); settings: small-molecule microarray binding, fluorescence 635 nm; higher = more signal
[3] = molecular target: Focal adhesion kinase 1 (Homo sapiens) (UniProt Q05397); assay: PTK2 protein binding on printed compound slides – biochemical, small-molecule microarray, 635/667 nm fluorescence, BSA, DTT, primary screen (AID 1130); settings: 635 nm fluorescence, higher = more signal;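 further: composite of spot emission at 667 nm and signal to noise over triplicate slides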
Focal adhesion kinase 1 (Homo sapiens), sequence (Q05397 whole entry, looked up): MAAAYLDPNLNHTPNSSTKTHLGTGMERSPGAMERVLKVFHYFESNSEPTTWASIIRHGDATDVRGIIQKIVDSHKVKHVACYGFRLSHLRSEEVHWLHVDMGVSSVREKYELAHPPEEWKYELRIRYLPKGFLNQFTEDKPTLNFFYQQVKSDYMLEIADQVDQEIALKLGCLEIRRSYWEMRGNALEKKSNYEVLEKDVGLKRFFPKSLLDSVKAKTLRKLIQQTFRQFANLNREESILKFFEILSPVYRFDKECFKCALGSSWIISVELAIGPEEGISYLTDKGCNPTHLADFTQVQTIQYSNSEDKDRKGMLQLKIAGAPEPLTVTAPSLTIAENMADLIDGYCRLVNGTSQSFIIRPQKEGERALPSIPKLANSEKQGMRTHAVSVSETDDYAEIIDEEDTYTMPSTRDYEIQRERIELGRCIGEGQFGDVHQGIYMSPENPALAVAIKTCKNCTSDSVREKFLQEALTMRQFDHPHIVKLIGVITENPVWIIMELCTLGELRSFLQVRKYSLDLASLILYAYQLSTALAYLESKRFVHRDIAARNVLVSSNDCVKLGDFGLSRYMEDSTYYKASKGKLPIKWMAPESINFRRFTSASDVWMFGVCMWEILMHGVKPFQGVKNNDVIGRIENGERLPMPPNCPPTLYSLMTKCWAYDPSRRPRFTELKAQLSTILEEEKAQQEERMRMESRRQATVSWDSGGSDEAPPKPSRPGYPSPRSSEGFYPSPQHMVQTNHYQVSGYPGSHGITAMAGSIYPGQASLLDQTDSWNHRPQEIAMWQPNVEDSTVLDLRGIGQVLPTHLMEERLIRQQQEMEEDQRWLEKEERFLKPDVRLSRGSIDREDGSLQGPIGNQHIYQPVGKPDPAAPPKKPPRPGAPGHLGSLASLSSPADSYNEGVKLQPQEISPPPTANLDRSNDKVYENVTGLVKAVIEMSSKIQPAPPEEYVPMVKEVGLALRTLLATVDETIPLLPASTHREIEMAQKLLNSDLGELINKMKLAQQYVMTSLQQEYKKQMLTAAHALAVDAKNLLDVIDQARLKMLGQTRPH

[4] = test system: Fibrinogen (Alexa647-labelled); assay: Alexa647-fibrinogen binding to printed small molecules – biochemical, small-molecule microarray, 635/667 nm fluorescence, artefact control for SMM control-protein annotation, profiling panel (AID 1131); settings: fibrinogen-A647 binding fluorescence, higher = more signal;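 further: z-score merges 667 nm fluorescence with per-spot signal-to-noise over triplicate slides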
[5] = molecular target: Follistatin (Homo sapiens) (UniProt P19883); assay: FST protein binding to printed compounds – biochemical, small-molecule microarray, 635/667 nm fluorescence, primary screen (AID 1132); settings: 635 nm fluorescence, higher = more signal
Follistatin (Homo sapiens), sequence (P19883 whole entry, looked up): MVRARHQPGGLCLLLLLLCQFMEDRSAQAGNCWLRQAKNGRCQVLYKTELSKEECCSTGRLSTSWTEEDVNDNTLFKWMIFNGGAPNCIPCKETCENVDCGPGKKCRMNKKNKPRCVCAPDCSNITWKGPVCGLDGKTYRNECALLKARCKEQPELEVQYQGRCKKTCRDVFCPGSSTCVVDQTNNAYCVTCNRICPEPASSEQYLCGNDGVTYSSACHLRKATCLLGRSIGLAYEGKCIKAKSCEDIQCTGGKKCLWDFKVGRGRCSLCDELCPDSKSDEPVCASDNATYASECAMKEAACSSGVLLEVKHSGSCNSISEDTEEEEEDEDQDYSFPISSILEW

[6] = molecular target: Fibroblast growth factor 2 (Homo sapiens) (UniProt P09038); assay: basic fibroblast growth factor binding to printed compounds – biochemical, small-molecule microarray, 635/667 nm fluorescence, primary screen (AID 1133); settings: FGF2, fluorescence 635/667, higher = more signal
Fibroblast growth factor 2 (Homo sapiens), sequence (P09038 whole entry, looked up): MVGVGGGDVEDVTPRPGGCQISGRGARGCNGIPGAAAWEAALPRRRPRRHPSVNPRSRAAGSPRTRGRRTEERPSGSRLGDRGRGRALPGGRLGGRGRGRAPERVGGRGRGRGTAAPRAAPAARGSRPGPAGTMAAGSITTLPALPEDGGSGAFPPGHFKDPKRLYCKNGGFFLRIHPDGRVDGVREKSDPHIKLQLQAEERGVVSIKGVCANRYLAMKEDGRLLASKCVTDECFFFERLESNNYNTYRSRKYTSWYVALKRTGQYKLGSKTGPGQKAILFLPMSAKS

[7] = JC-1 mitochondrial potential readout, lung cancer cells – cell-based, A549, JC-1 fluorescence, basal, 24 h, 100 nL, profiling panel (AID 1138); settings: higher = more signal;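 further: A549 lung adenocarcinoma cells under basal conditions with no added stimulus; test concentration not given here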
[8] = test system: Lefty1; assay: Lefty1 protein binding to printed compounds – biochemical, small-molecule microarray, 635/667 nm fluorescence, primary screen (AID 1139); settings: fluorescence 635/667, higher = more signal
[9] = test system: wheat germ agglutinin (Triticum aestivum), Alexa647-labelled; assay: Alexa647-WGA lectin binding to printed small molecules – biochemical, small-molecule microarray, 635/667 nm fluorescence, artefact control for SMM control-protein annotation, profiling panel (AID 1140); settings: WGA-A647 binding, 635 nm fluorescence, higher = more signal;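 further: score merges 667 nm feature emission with signal to noise over triplicate slides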
[10] = molecular target: Luciferin 4-monooxygenase (Photinus pyralis) (UniProt P08659); assay: inhibition of purified Photinus pyralis luciferase – biochemical, luminescence, purified enzyme, 2006 set, primary screen (AID 1141); settings: purified firefly luciferase, SteadyGlo luminescence, 30 min; higher = more signal, called active from +8 up or from −8 down;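 further: cell-free assay with purified firefly luciferase at 100 ng per well in PBS; test concentration not given here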
Luciferin 4-monooxygenase (Photinus pyralis), sequence (P08659 whole entry, looked up): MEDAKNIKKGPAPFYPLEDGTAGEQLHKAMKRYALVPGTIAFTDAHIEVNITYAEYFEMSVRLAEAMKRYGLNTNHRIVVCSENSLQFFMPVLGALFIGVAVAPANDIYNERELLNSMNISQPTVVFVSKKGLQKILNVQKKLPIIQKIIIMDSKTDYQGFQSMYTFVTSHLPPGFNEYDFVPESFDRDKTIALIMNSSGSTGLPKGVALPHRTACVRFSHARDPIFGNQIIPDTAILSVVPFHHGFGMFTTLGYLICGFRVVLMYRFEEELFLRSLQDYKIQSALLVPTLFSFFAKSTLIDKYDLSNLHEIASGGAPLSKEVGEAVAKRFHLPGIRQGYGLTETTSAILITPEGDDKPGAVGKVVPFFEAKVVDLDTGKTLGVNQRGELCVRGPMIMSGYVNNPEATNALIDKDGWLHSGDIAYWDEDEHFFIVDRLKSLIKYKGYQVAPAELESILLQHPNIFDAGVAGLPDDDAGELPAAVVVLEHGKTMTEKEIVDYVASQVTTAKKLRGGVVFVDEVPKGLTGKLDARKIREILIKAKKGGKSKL

[11] = test system: Wnt5a (protein binding on small-molecule microarray); assay: small molecules binding Wnt5a protein – biophysical, small-molecule microarray, 635/667 nm fluorescence, primary screen (AID 1142); settings: 635 nm fluorescence, higher = more signal;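 further: fluorescence read at 667 nm with signal to noise per printed feature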
[12] = ATP-based viability of Huh7 replicon cells – cell-based, CellTiter-Glo luminescence, basal, 48 h, cytotoxicity control for HCV replication inhibitor project, primary screen (AID 1143); settings: higher = more signal, called active from +8 up or from −8 down;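 further: Huh7 hepatoma cells carrying a hepatitis C replication reporter with no stimulus; test concentration not given here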
[13] = Pseudomonas biofilm growth suppression – PAO1 strain, BacTiter-Glo luminescence, LB-PBS, primary screen (AID 1144); settings: P. aeruginosa PAO1 biofilm, 12 h, higher = more signal
[14] = basal CRE-LacZ reporter activity in PC12 – cell-based, unstimulated, primary screen (AID 1145); settings: no forskolin, luminescence, 4.5 h, higher = more signal, called active from +8 up or from −8 down
[15] = forskolin-driven CRE-LacZ activity in PC12 – cell-based, CRE-LacZ reporter, forskolin-stimulated, primary screen (AID 1146); settings: luminescence, 4.5 h, higher = more signal, called active from +8 up or from −8 down;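 further: PC12 cells with 6xCRE LacZ reporter stimulated by forskolin 10 µM; beta-galactosidase reporter signal reflecting CREB driven transcription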
[16] = molecular target: Streptavidin (Streptomyces avidinii) (UniProt P22629); assay: compounds binding control protein streptavidin – biophysical, small-molecule microarray, 635/667 nm fluorescence, artefact control for SMM compound annotation, primary screen (AID 1147); settings: higher = more signal;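 further: signal reflects streptavidin binding to arrayed compounds as a control protein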
Streptavidin (Streptomyces avidinii), sequence (P22629 whole entry, looked up): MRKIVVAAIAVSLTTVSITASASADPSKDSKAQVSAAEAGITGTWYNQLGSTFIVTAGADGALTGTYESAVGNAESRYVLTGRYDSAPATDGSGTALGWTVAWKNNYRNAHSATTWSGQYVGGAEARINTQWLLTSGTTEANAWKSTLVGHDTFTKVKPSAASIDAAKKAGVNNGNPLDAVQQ

[17] = probe aInhba binding on compound microarray – biochemical, small-molecule microarray, 635/667 nm fluorescence, primary screen (AID 1148); settings: higher = more signal;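 further: score merges 667nm spot fluorescence with signal-to-noise for antibody binding to printed compounds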
[18] = molecular target: Torsin-1A (Homo sapiens) (UniProt O14656); assay: TOR1A wild-type binding on microarray – cell lysate, small-molecule microarray, lysate, 635/667 nm, primary screen (AID 1149); settings: COS7 hTOR1A-WT lysate, 635 nm fluorescence, higher = more signal
Torsin-1A (Homo sapiens), sequence (O14656 whole entry, looked up): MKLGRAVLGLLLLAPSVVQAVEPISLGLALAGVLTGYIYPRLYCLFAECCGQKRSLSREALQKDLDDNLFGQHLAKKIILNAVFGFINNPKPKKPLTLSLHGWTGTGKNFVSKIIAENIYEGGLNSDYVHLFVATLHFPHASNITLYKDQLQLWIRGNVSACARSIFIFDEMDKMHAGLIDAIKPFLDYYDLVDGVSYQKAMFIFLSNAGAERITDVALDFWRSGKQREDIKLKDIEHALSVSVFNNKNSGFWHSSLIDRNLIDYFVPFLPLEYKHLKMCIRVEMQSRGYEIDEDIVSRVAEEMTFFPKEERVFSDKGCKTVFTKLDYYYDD

[19] = molecular target: Torsin-1A (Homo sapiens) (UniProt O14656); assay: torsin A mutant lysate binding on microarrays – cell lysate, small-molecule microarray, COS7 lysate, 635/667 nm fluorescence, primary screen (AID 1150); settings: COS7 hTOR1A mutant lysate, 635 nm fluorescence, higher = more signal;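 further: score pools 667 nm emission and signal to noise measuring lysate protein binding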
[20] = test system: Sonic hedgehog protein (Shh); assay: Sonic hedgehog microarray binding compounds – biochemical, small-molecule microarray, 635/667 nm fluorescence, primary screen (AID 1151); settings: 635 nm fluorescence, higher = more signal;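 further: Shh protein binding to compounds spotted on small-molecule microarray slides; score combines spot fluorescence intensity with signal-to-noise across triplicate slides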

Q: For `COC(=O)C(CC#Cc1ccc2c(c1)[C@]1(C(=O)N2)[C@H](c2ccccc2OCCO)N2[C@H](c3ccccc3)[C@H](c3ccccc3)OC(=O)[C@H]2[C@@H]1C(=O)Nc1nc2ccccc2s1)C(=O)OC`, which composite z-score [1] is on record?
A: 0.35

Q: What about the composite z-score [2] of the same molecule?
A: 1.21

Q: What about the composite z-score [3] of the same molecule?
A: 0.607

Q: And the composite z-score [4]?
A: 0.97

Q: What about the composite z-score [5] of the same molecule?
A: 1.11

Q: What about the composite z-score [6] of the same molecule?
A: 0.622

Q: And the z-score [7]?
A: -2.12

Q: What about the composite z-score [8] of the same molecule?
A: 0.9

Q: And the composite z-score [9]?
A: 1.29

Q: What about the z-score [10] of the same molecule?
A: -1.21 (inactive)

Q: And the composite z-score [11]?
A: 0.384

Q: What about the z-score [12] of the same molecule?
A: -2.07 (inactive)

Q: What about the z-score [13] of the same molecule?
A: -0.827 (inactive)

Q: And the z-score [14]?
A: 1.21 (inactive)

Q: What about the z-score [15] of the same molecule?
A: 1.53 (inactive)

Q: And the composite z-score [16]?
A: 0.762

Q: And the composite z-score [17]?
A: 0.0633

Q: What about the composite z-score [18] of the same molecule?
A: 0.283

Q: And the composite z-score [19]?
A: 0.24

Q: What about the composite z-score [20] of the same molecule?
A: 1.46

Q: For `O=C1N(CCS(=O)(=O)c2ccccc2)Cc2ccccc2C[C@@]12COC(c1ccc(OCCCO)cc1)=N2`, which composite z-score [1] is on record?
A: 2.25

Q: And the composite z-score [2]?
A: 1.26

Q: And the composite z-score [3]?
A: 1.04

Q: And the composite z-score [4]?
A: 0.841

Q: What about the composite z-score [5] of the same molecule?
A: 1.4

Q: And the composite z-score [6]?
A: 0.962

Q: And the z-score [7]?
A: 0.367

Q: What about the composite z-score [8] of the same molecule?
A: 0.619

Q: And the composite z-score [9]?
A: 1.15

Q: And the z-score [10]?
A: -0.966 (inactive)

Q: And the composite z-score [11]?
A: 0.933

Q: And the z-score [12]?
A: -4.36 (inactive)

Q: And the z-score [13]?
A: 0.898 (inactive)

Q: And the z-score [14]?
A: -0.183 (inactive)

Q: What about the z-score [15] of the same molecule?
A: -2.06 (inactive)

Q: What about the composite z-score [16] of the same molecule?
A: 0.758

Q: What about the composite z-score [17] of the same molecule?
A: 0.325

Q: What about the composite z-score [18] of the same molecule?
A: 0.701

Q: What about the composite z-score [19] of the same molecule?
A: 0.945

Q: What about the composite z-score [20] of the same molecule?
A: 2.03

Q: For `CN1C(=O)C2C=CC(C(O)COCc3ccccc3)N(Nc3ccccc3)C2C1=O` (stereo not given), which composite z-score [1] is on record?
A: 0.563

Q: And the composite z-score [2]?
A: 0.593

Q: What about the composite z-score [3] of the same molecule?
A: 0.324

Q: What about the composite z-score [4] of the same molecule?
A: 0.711

Q: And the composite z-score [5]?
A: 0.433

Q: And the composite z-score [6]?
A: -0.11

Q: And the z-score [7]?
A: 1.64

Q: And the composite z-score [8]?
A: 0.135

Q: And the composite z-score [9]?
A: 0.681

Q: What about the z-score [10] of the same molecule?
A: 0.982 (inactive)

Q: What about the composite z-score [11] of the same molecule?
A: 0.122

Q: And the z-score [12]?
A: 0.631 (inactive)

Q: And the z-score [13]?
A: -0.0726 (inactive)

Q: And the z-score [14]?
A: 1.59 (inactive)

Q: And the z-score [15]?
A: -0.236 (inactive)

Q: What about the composite z-score [16] of the same molecule?
A: 0.37

Q: What about the composite z-score [17] of the same molecule?
A: -0.018

Q: What about the composite z-score [18] of the same molecule?
A: -0.24

Q: What about the composite z-score [19] of the same molecule?
A: 0.162

Q: And the composite z-score [20]?
A: 0.0686

Q: Which results are given for `O=C1N(CCS(=O)(=O)c2ccccc2)c2ccccc2[C@H]2OC(c3ccc(OCCCO)cc3)=N[C@@]12CCS(=O)(=O)c1ccccc1`?
A: composite z-score [1]: 3.19; composite z-score [2]: 1.21; composite z-score [3]: 0.634; composite z-score [4]: 0.943; composite z-score [5]: 1.42; composite z-score [6]: 1.74; z-score [7]: -1.23; composite z-score [8]: 0.589; composite z-score [9]: 0.816; z-score [10]: -3.3 (inactive); composite z-score [11]: 1.52; z-score [12]: -1.61 (inactive); z-score [13]: 1 (inactive); z-score [14]: 3.35 (inactive); z-score [15]: -0.168 (inactive); composite z-score [16]: 0.842; composite z-score [17]: 1.08; composite z-score [18]: 0.766; composite z-score [19]: 1.03; composite z-score [20]: 1.66

Q: Which results are given for `CCCN1C(=O)[C@@H]2Cc3c([nH]c4ccccc34)[C@@H](c3cccc(O)c3)N2C1=O`?
A: composite z-score [1]: -0.147; composite z-score [2]: 0.483; composite z-score [3]: 0.131; composite z-score [4]: 0.321; composite z-score [5]: 0.374; composite z-score [6]: 0.428; z-score [7]: 0.233; composite z-score [8]: 0.287; composite z-score [9]: -0.0455; z-score [10]: 0.718 (inactive); composite z-score [11]: -0.0436; z-score [12]: 0.792 (inactive); z-score [13]: -0.23 (inactive); z-score [14]: -0.374 (inactive); z-score [15]: -0.0707 (inactive); composite z-score [16]: -0.294; composite z-score [17]: -0.024; composite z-score [18]: 0.288; composite z-score [19]: 0.193; composite z-score [20]: 0.216
